Pf Dd2 inh: blocks in vitro growth of P. falciparum Dd2. 120,000 tested, 4.3% active. Potency, µM (doses to about 28.9 µM), for inactives: at the highest dose activity, negative = inhibition, hits mostly inhibitors. P. falciparum Dd2 growth, SYBR Green, 72 h; active means well fitted inhibition curve with a large enough effect;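 further: plate controls were DMSO vehicle for no effect and reference drug for full effect; nearly all actives have a fitted effect of over 65% in size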
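Readout: SYBR Green fluorescence, 485 nm excitation, 535 nm emission, after ~16 h lysis at 37C. Before that, Dd2-infected red cells (2.5% hematocrit) grew 72 h with compound, 29 uM top final concentration.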
Starred values were filed as active, the others as inactive; i = inactive; [ ] = dose if it differs, or a comment. The entries come from a sample that favours hits as a whole. Potency means the concentration at half of the fitted maximal effect.

SMILES | Pf Dd2 inh
COc1ccc(C(=O)NC2CCN(c3cnn(C)c(=O)c3)CC2)c(OC)n1 | -13.4%
COCc1cc(C[C@@H]2CC[C@H](O)[C@@H](CNC3CCN(C)CC3)O2)no1 | 28.4%[44.1 µM]
COc1ccc(-c2nc(C3CC3)nc3c2CCN(C(=O)c2ccc4c(c2)OCO4)CC3)cc1 | 11.2µM*
O=C1CO[C@H]2CN(Cc3ccc4c(c3)OCO4)C[C@H]2N1Cc1ccccn1 | i
C[C@@H]1CN(C(=O)c2ccccc2C#N)CC[C@@]1(O)C1CCOCC1 | 1.2%
COCCc1noc(-c2ccccc2OC2CN(C(=O)c3cnccn3)C2)n1 | 49.5%
CC(C)CCN1CCC(N2CCN(S(=O)(=O)c3ccc(Cl)cc3)CC2)C1=O (centres undefined) | -0.3%
CCNC(=O)C1CCN(C(=O)c2ccc3nc(-c4ccccc4)cn3c2)C1 (centres undefined) | 1.5%
COc1cc(NC(=O)N2CCc3c(sc4c3CCCC4)C2c2ccccc2)cc(OC)c1OC (centres undefined) | 16.3%
COc1ccc(-c2nnc(C[C@@H]3C[C@@H](C(C)C)[C@H](CO)C=C3C)o2)cc1 | 10µM*
Cc1cc(N2CCCCC2)nc2ccc(NC(=O)c3cccc(F)c3)cc12 | i
Cc1ccc(Cn2c(=O)n(CC3CCC(C(=O)N4CCOCC4)CC3)c(=O)c3sccc32)cc1 (centres undefined) | -7.4%
O=C(C1CCOCC1)N1CCC2(CC1)CC(N(Cc1ccc(F)cc1)C1CC1)CCO2 (centres undefined) | 0.2%
CCCC(=O)Nc1ccc(NC(=O)C2CC(=O)N(CC(C)C)C2)cc1OC (centres undefined) | -9.4%
CC(C)NC(=O)C1CCN(C(=O)N2CC3CC(C2)[C@H]2CCCC(=O)N2C3)CC1 (some centres undefined) | -3.8%
CN(Cc1ccccc1CN1CCCC1)c1nccc(-c2ccccn2)n1 | 3.55µM*
CCn1nccc1C(=O)N1CCc2nnc([C@@H]3C[C@@H](O)CN3C(C)C)n2CC1 | 18.7%
C#CCSc1nc(-c2ccccc2)cc(-c2ccccc2)c1C#N | 5.9%[0.594 µM]
O=C1CC(c2ccccc2)N(C(=O)CNC(=O)C2CC2)CCCCCCN1 (centres undefined) | 21.6%
O=C(O)c1ccc2c(c1)N(C(=O)c1ccc(F)cc1)CC2 | -8.2%
CCOC(=O)c1cn(C2CN(S(=O)(=O)Cc3ccc(Cl)cc3)C2)nn1 | -27.1%
CCOC(=O)c1cc(-c2ccccc2)n(CCCC(=O)Nc2cccc(C)c2)c1C | i
O=C(CCC[C@@H]1[C@H]2CCCN3CCC[C@@H](CN1C(=O)c1cccnc1)[C@@H]23)NCCCN1CCCC1=O | i
CC(C)CCNC(=O)CC1Sc2ncccc2N(CC(C)C)C1=O (centres undefined) | -1.5%
Cc1ccoc1-c1nc2ccncc2[nH]1 | -2.6%[44.1 µM]
SMILES | Pf Dd2 inh
O=C(Cc1ccc(N2CCNC2=O)cc1)N1CCC2(CC1)[C@H](O)C[C@@H]2O | -1.9%
CCC(C(=O)NCc1ccc(OC)c(OC)c1)n1nc(C)c2c(C)n(-c3ccc(C)cc3)nc2c1=O (centres undefined) | 2.82µM*
COCC(=O)NC[C@@H]1C=C(C)[C@H](Cc2nc3ccc(C(=O)OC)cc3[nH]2)C[C@H]1C(C)C | 11.2µM*
C[S+](=O)([O-])c1ccc(-c2nc(C(=O)N3CCCC3)n3ccncc23)cc1 | 12.6µM*
Fc1ccc(CN2CCC3(CC2)CC(c2cccc(C(F)(F)F)c2)=NO3)cc1 | -7.3%
Cc1ncccc1C(=O)NCC12CCC=C1N(C)C(=O)CC2 (centres undefined) | -13.5%
COc1cccc(CN2CCOc3ccc(C(=O)NCc4ccc(C)cc4)cc3C2)c1 | i
Cc1ccc(CN2CC[C@@H]3[C@H]2C(=O)NC[C@H](CCC(=O)N2CCCC2)N3C)cc1 | -9.3%[44.1 µM]
COC(=O)c1c(NC(=O)c2ccc(OC)cc2OC)sc2c1CCCCC2 | 32.7%
CCc1ccc(-n2c(=O)c3c4c(sc3n(CC(=O)c3ccc(Br)cc3)c2=O)CCC4)cc1 | -24.5%
CCc1ccccc1N(CC)C(=O)C1CCN(c2ncnc3c2nc2n3CCCCC2)CC1 | 11.2µM*
O=C(CN1C(=O)NC(c2ccc(Cl)cc2)C2=C1COC2=O)Nc1cccc(C(F)(F)F)c1 (centres undefined) | -27.2%
COC1CCOC2(CCN(C(=O)CCCc3ccccc3)CC2)C1 (centres undefined) | 6.7%
Cc1cc(F)ccc1Nc1ncncc1-c1nc(-c2ccccc2)no1 | i
COc1ccc2c(CNCc3cccs3)c(C(=O)O)n(Cc3ccc(C)cc3)c2c1 | -5.6%
CC1=NOC2(CCCN(C(=O)Cc3ccccc3)C2)C1 (centres undefined) | 6.4%[44.1 µM]
CCN(CC)CC(=O)N1CCC(C(=O)Nc2ccc(-c3nc4ccccc4o3)cc2)CC1 | 10µM*
COc1cc(NC(=O)CC2C(=O)NCCN2C(C)C)ccc1NC(=O)C(C)(C)C (centres undefined) | -6.0%
Cc1ncsc1CN1CCCN(S(=O)(=O)c2ccccc2)CCC(=O)NCC1 | -20.7%
CCCCN(C)C(=O)c1ccc2c(c1)N(Cc1cccc(F)c1)C(=O)c1ccccc1S2 | i
COC[C@H]1C[C@@H](NC(=O)c2ccccc2)[C@H](O)[C@@H]1O | 17.6%[44.1 µM]
COCC(=O)NC[C@H]1OC[C@@H](NCc2ccc(C)cc2)[C@@H]1O | 10.8%[44.1 µM]
CC1(C)[C@H]2CC[C@@H](CNC(=O)c3ccncc3)[C@@H]1C2 | -11.7%[44.1 µM]
Cc1ccc(OCc2ccc(C(=O)N3C[C@H](C4CC4)[C@@H](N)C3)cc2)cc1 | 10µM*
Cc1c(-c2cccc(NC(=O)Nc3ccc(Cl)cc3)c2)nc2ncccn12 | -24.3%
SMILES | Pf Dd2 inh
O=C1N(Cc2ccc(F)cc2)C[C@H]2CN(Cc3ccc(C(F)(F)F)cc3)CCN12 | i
CN1CCN(Cc2nc(C3(O)CCN(C(=O)N4CCOCC4)CC3)cs2)CC1 | 5.4%[44.1 µM]
COc1ccc([C@H]2C[C@@H](O)[C@@H](O)[C@@H]2NCc2cccc(C(F)(F)F)c2)cc1 | 8.91µM*
COCCn1ccc2c(C3=CCOCC3)nc(-c3cccc4cn[nH]c34)cc21 | -11.4%[44.1 µM]
Cn1c(=O)n([C@H]2CCCN(C(=O)c3cnccn3)C2)c2ncccc21 | 1.4%
COc1ccc(N2CC(NC(=O)c3ccc(S(=O)(=O)N4CCCCC4)cc3)CC2=O)cc1OC (centres undefined) | i
COc1cccc(Nc2sc(C(=O)c3ccc(F)cc3)c(N)c2C(=O)NCc2ccc(Cl)cc2)c1 | -5.7%
CCOc1ccc(CNC(=O)c2[nH]c3ccccc3c2Sc2ccc(C)cc2)cc1 | -5.1%
c1coc(-c2nnc([C@H]3CCN(Cc4c[nH]c5ccccc45)C3)o2)c1 | i
CC(=O)NCC(=O)N1Cc2ccccc2CC2(CCCN2C)C1 (centres undefined) | 22.4%
COc1ccc(-c2cc(N3CCN(C(=O)c4cc5ccccc5[nH]4)CC3)n[nH]2)cc1 | -16.9%
CCOC(=O)N1CCc2c(sc3c2c(=O)n(Cc2ccccc2)c(=O)n3Cc2c(F)cccc2Cl)C1 | 3.16µM*
CCOc1ccc(CNCc2c(C(=O)O)n(Cc3ccc(OC)cc3)c3ccccc23)cc1 | 10µM*
